High-throughput results deposited in PubChem BioAssay by several laboratories.
Only some compounds are listed: those with a hit (about 1.8% of all), similar ones and a draw of the others.
EP2 mod – EP2 receptor (human) modulation; P43116; induction, % at 25 µM; 260,000 compounds, 0.83% hits; AID 940; EP2-expressing cells, cAMP HTRF FRET, PGE2 co-stimulation;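 active means compounds whose cAMP rise, as percent of the full-agonist control response, exceeds 60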;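 further: rat C6 glioma line stably carrying human EP2 under a CMV promoter; the protocol text gives 20 µM as final concentration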
PERK inh – blocks human PERK kinase | 220,000 compounds, 0.17% hits | Q9NZJ5 | CHO PERK-DD fusion, SEAP luminescence translation reporter | inhibition, % at 5.6 µM | AID 1416;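 active means inhibition above the mean inhibition of all tested compounds plus 3 SD, set separately per screening campaign, cut at about 2.9% in these data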;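 further: PERK kinase domain activated by AP20187 dimerizer at 100 nM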
PGE2 EP2 inh – EP2 receptor (human) inhibition. inhibition, % at 25 µM. P43116. C6 glioma cells expressing human EP2, cAMP TR-FRET; cells stimulated with saturating PGE2. 260,000 compounds, 0.52% hits;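 active means percent inhibition above 40 after rounding to a whole number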;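 further: rat C6 glioma host cells with rolipram phosphodiesterase inhibitor present; the protocol text gives 20 µM as final concentration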
eIF4E-4G inh – inhibitors of eIF4E and eIF4G interaction in translation initiation; P63073+Q04637; TR-FRET eIF4E-eIF4GI(517-606) binding, 2 h; inhibition, % at 21.7 µM; 220,000 compounds, 0.37% hits; AID 782;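 active means inhibition above about 30%, limit read from the data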
Target sequence (P63073 whole entry, looked up): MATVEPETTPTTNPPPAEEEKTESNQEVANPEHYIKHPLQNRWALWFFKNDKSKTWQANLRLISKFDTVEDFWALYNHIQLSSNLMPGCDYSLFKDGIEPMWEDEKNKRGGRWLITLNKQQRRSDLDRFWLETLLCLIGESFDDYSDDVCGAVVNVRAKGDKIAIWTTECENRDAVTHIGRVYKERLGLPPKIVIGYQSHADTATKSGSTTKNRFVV
Target sequence (Q04637 whole entry, looked up): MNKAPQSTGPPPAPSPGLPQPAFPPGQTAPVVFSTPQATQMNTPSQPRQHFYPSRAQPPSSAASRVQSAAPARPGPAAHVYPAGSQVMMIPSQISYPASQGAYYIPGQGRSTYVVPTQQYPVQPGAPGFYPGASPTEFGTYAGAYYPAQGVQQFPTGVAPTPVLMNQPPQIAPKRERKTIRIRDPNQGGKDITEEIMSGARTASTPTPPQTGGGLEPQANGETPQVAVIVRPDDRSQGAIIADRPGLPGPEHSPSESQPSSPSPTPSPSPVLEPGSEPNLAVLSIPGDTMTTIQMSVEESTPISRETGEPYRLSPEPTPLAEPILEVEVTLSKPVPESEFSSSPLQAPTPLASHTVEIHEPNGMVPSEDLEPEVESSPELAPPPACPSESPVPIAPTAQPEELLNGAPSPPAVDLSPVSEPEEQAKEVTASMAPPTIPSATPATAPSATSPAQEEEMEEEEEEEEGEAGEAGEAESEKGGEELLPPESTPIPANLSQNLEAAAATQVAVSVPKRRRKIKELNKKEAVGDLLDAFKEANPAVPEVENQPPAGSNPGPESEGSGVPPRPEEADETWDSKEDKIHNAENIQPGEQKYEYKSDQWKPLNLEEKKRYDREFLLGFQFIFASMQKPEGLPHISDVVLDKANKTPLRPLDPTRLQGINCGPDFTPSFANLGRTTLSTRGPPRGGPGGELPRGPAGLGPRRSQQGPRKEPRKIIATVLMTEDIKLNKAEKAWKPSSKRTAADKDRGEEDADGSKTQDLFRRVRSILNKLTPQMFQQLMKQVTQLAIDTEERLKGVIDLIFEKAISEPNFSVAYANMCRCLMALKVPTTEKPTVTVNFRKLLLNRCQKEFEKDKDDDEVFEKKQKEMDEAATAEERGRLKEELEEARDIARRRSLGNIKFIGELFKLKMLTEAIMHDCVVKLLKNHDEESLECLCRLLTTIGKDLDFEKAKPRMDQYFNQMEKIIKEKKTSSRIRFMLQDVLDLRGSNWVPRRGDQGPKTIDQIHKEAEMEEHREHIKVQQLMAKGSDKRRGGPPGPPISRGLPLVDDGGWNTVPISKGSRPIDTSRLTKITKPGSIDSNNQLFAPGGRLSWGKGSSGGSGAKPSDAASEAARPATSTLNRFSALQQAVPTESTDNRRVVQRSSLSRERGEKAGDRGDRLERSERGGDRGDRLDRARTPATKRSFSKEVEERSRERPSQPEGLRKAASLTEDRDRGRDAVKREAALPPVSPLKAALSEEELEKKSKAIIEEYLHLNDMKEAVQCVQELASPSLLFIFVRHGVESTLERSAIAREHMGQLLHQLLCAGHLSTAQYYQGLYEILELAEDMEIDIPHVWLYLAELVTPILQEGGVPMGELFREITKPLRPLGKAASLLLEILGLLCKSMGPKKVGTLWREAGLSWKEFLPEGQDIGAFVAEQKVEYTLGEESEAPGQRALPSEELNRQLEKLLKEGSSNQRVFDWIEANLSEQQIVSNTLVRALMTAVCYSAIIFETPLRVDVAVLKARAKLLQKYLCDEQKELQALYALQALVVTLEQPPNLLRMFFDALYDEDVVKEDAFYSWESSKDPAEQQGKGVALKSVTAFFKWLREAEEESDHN
Large screens that a line does not name were inactive; ! = not confirmed by another sample; [ ] = dose if it differs, or a comment.

COc1ccc(OC)c(-c2[nH]nc3c2C(c2cccc4ccccc24)C(C#N)=C(N)O3)c1 (centres undefined)	none (no result: PERK inh, eIF4E-4G inh)
CC(C)(C)C(=O)Nc1nnc(SCC(=O)Nc2ccccc2)s1	none (no result: PERK inh, eIF4E-4G inh)
CSc1ccccc1N=Cc1nc(-c2ccccc2)oc1O	EP2 mod 61
O=C(O)c1ccc2c(c1)C(=O)N(c1cccc(-c3nc4ccccc4s3)c1)C2=O	eIF4E-4G inh 46
Cc1ccc(OCC(=O)O/N=C(\N)Cc2ccc([N+](=O)[O-])cc2)cc1C	eIF4E-4G inh 40
COC(=O)c1c(NC(=O)c2c(-c3ccccc3Cl)noc2C)sc2c1CCC2	none (no result: PGE2 EP2 inh)
CCOc1ccc2nc(NC(=O)CSc3nnnn3-c3ccc(NC(C)=O)cc3)sc2c1	none (no result: PERK inh, eIF4E-4G inh)
COc1ccccc1C(=O)NCc1ccccc1	none
Cc1ccc(C(=O)O)cc1NC(=S)NC(=O)c1ccc(-c2ccc(Cl)cc2)o1	EP2 mod 89
CCOC(=O)CS(=O)(=O)c1nc2c(c(C(F)(F)F)n1)CCc1ccccc1-2	none (no result: PERK inh, eIF4E-4G inh)
O=C1OC(C(=O)Nc2cccc3ccccc23)Cc2ccccc21 (centres undefined)	none (no result: PERK inh, eIF4E-4G inh)
COc1ccc(NC(=O)Cc2ccc(Cl)c(Cl)c2)cn1	none
O=C(O)CCCCCN1C(=O)C2CCCCC2C1=O (centres undefined)	none
COc1cc(C2C(C#N)=C(N)Oc3n[nH]c(C(C)(C)C)c32)ccc1OCC(N)=O (centres undefined)	none (no result: PERK inh, eIF4E-4G inh)
C=CCNc1nc(N)c(C(=O)Nc2cc(C)on2)s1	PGE2 EP2 inh 46
COc1cc(C2/C(=C(/O)c3ccccc3)C(=O)C(=O)N2c2ccccn2)ccc1O (centres undefined)	eIF4E-4G inh 82
NC(=O)c1c(NC(=O)CSc2nnc(-c3ccco3)n2-c2ccccc2)sc2c1CCC2	eIF4E-4G inh 31[fluorescence artefact?]
Cc1cccc(Oc2ccccc2NC(=O)c2cnccn2)c1	EP2 mod 61
COc1ccc(-c2nc(CS(=O)(=O)CC(=O)NCCc3cc(OC)ccc3OC)c(C)o2)cc1	none
O=C(Nc1ccccc1N1CCCCC1)c1ncoc1-c1ccc(F)cc1	EP2 mod 63
COc1ccc(CN2CCC(C(=O)N3CCN(c4ccccc4F)CC3)CC2)cc1OC	none
C=CCn1c(SCC(=O)Nc2ccc(Cl)cc2C)nnc1-c1ccco1	none (no result: PERK inh, eIF4E-4G inh)
Cc1onc(-c2ccccc2Cl)c1C(=O)Nc1sc2c(c1C(N)=O)CCC(C)C2 (centres undefined)	EP2 mod 62 (no result: PGE2 EP2 inh)
COC(=O)C1=NN(c2ccc(C)cc2)C2(S1)SC(C(C)=O)=C(C)N2c1ccccc1 (centres undefined)	EP2 mod 63
CC(C)(C)C1=NN(CC(=O)NCc2ccncc2)C(=O)c2cc3sccc3n2C1	none (no result: PERK inh, eIF4E-4G inh)
CCc1nnc(NS(=O)(=O)c2ccc(NC(=S)NC(=O)c3ccc(Br)cc3)cc2)s1	PGE2 EP2 inh 59
CCCC(C)c1nnc(NC(=O)C(=O)OCC)s1 (centres undefined)	PERK inh 3.0
O=C(O)c1cc2cc(Cl)ccc2[nH]1	none (no result: PERK inh, eIF4E-4G inh)
CC(=O)N1c2ccc(C(O)CN3CCCC(C)C3)cc2CC1C (centres undefined)	none (no result: PERK inh, eIF4E-4G inh)
NC(=O)CNc1n[nH]c(=S)[nH]c1=O	none
CC1CCN(C(=O)C(C)NCCN(C)C)CC1 (centres undefined)	none (no result: PERK inh, eIF4E-4G inh)
Cc1c(N2CCCC2)cc2c(c1NC(=O)c1ccccc1Cl)C(C)(C)CC2(C)C	PGE2 EP2 inh 47!
COC(=O)c1ccccc1NC(=O)C12CC3CC(C1)CC(n1cnc(Cl)n1)(C3)C2	EP2 mod 62
CCCNC(=O)CSc1nnc(COc2ccc(Cl)cc2)n1CC	none (no result: PERK inh, eIF4E-4G inh)
O=C(Cn1sc2ccccc2c1=O)NC12CC3CC(CC(C3)C1)C2	PGE2 EP2 inh 132, eIF4E-4G inh 41
Cc1cc(-c2cnc(C)nc2C2CCN(C(=O)c3cnn(C(C)C)c3)CC2)on1	none (no result: PERK inh, PGE2 EP2 inh, eIF4E-4G inh)
O=C(CSc1nnc(CNc2ccc(F)cc2)n1CC1CCCO1)N1CCCc2ccccc21 (centres undefined)	none (no result: PERK inh, eIF4E-4G inh)
CN(C)c1ccc(CN(C)C2CCCCC2)cc1	none
COc1ccc(C)cc1NC(=O)N1CCCc2ccccc21	EP2 mod 61
O=C(Nc1ccccc1)N1CCCc2ccccc21	none
COCCn1nnnc1C(c1cc2cc(C)c(C)cc2[nH]c1=O)N1CCN(c2ccccc2F)CC1 (centres undefined)	none (no result: PERK inh, eIF4E-4G inh)
Oc1c(Cl)cc(CN(Cc2cc(Cl)c(O)c(Cl)c2)C2CCCCC2)cc1Cl	PGE2 EP2 inh 44 (no result: PERK inh, eIF4E-4G inh)
CC(C)(C)NC(=O)CSc1nc2ccccc2n1Cc1c(F)cccc1Cl	none (no result: PERK inh, eIF4E-4G inh)
O=C(CSc1nc(O)c(C2CCCCC2)c(=O)[nH]1)NC1CCCCC1	none (no result: PERK inh, eIF4E-4G inh)
COc1ccc(C(CC(=O)O)NC(=O)c2ccccc2)cc1OC (centres undefined)	none
CCOC(=O)COc1ccc(C2Oc3c(cccc3OC)C=C2[N+](=O)[O-])cc1 (centres undefined)	PGE2 EP2 inh 53 (no result: PERK inh, eIF4E-4G inh)
CCCCCCCCCCCCCCCCn1cc[n+](C)c1	eIF4E-4G inh 43
Cc1ccc(C(=N)c2ccccc2Cc2cccc3ccccc23)c2ccccc12	PGE2 EP2 inh 40 (no result: PERK inh, eIF4E-4G inh)
COc1ccc(CN2CCC(O)(c3ccccc3)C2)cc1Cc1c(C)n[nH]c1C (centres undefined)	none (no result: PERK inh, eIF4E-4G inh)
CCC(C)(C)n1nnnc1C(c1cc2cc(C)cc(C)c2[nH]c1=O)N1CCCC(C)C1 (centres undefined)	EP2 mod 86 (no result: PERK inh, eIF4E-4G inh)
c1ccc2c(c1)nc(N1CCCCC1)c1ccccc12	EP2 mod 68
COc1ccc(C(=O)Nc2ccc(NC(=O)c3cc4ccccc4o3)c(OC)c2)cc1	none (no result: PERK inh, eIF4E-4G inh)
CC(C)COC(=O)CNc1n[nH]c(=S)[nH]c1=O	PGE2 EP2 inh 133
CCN1CCN(c2ncnc3sc4c(c23)CCC4)CC1	none (no result: PERK inh, eIF4E-4G inh)
Nc1ccccc1-c1nnc(SCc2ccccc2F)[nH]c1=O	eIF4E-4G inh 33[fluorescence artefact?]
Cc1cc(C)c2c(=O)n(CC(=O)NC3CCCC3)sc2n1	PGE2 EP2 inh 118
CCCc1cc(=O)[nH]c(Nc2ccc(N3CCCCC3)cc2)n1	none
O=C(O)CSc1nc2ccccc2c2c1CCCC2	EP2 mod 88 (no result: PERK inh, eIF4E-4G inh)
CCc1ccc2[nH]c(=O)c(CN(Cc3ccc4c(c3)OCO4)S(=O)(=O)c3ccccc3F)cc2c1	none (no result: PERK inh, eIF4E-4G inh)
Cc1ccccc1-c1nnc(SCC(N)=O)n1C	none (no result: PERK inh, eIF4E-4G inh)
CC(=O)O[C@@H]1C=C[C@@]2(C)C(C[C@@H](OC(C)=O)[C@@]3(C)C4=CC(=O)O[C@@H](c5ccoc5)[C@]4(C)CCC23)C1(C)C (some centres undefined)	none (no result: PERK inh, eIF4E-4G inh)
CCC(=O)OC1CC(C)N(C(=O)c2ccccc2)c2ccc(C)cc21 (centres undefined)	none
CCC(C)(C)n1nnnc1C(c1cc2cc(C)cc(C)c2[nH]c1=O)N1CCCC1 (centres undefined)	none
CC1(C)CC(=O)c2ccc(OCc3ccc([N+](=O)[O-])cc3)cc2O1	eIF4E-4G inh 34
COC(=O)c1cc([N+](=O)[O-])c(-n2ccnc2)c([N+](=O)[O-])c1	EP2 mod 63
Cc1onc(-c2ccccc2)c1NC(=O)N(Cc1ccccc1)C(C)C	none
Cc1ccc(C(=O)O)cc1NC(=S)NC(=O)c1ccc([N+](=O)[O-])cc1Cl	none
CCCCOC(=O)CCNc1n[nH]c(=O)[nH]c1=O	none
CCOc1ccc(/C(O)=C2\C(=O)C(=O)N(c3cc(C)on3)C2c2ccccc2OC)cc1 (centres undefined)	PGE2 EP2 inh 40
